APOBEC3G inh: APOBEC3G DNA deaminase inhibitors, primary screen, biochemical, fluorescence, single-stranded DNA substrate, uHTS; DNA dC->dU-editing enzyme APOBEC-3G (Homo sapiens), Q9HC16; recombinant A3G, ssDNA deamination FAM/TAMRA fluorescence; inhibition, % at 20 µM; 330,000 compounds, 0.28% hits; AID 493012, 2011;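 active = inhibition of at least 40% at 20 µM, with no more than 30% in the related APOBEC3A deaminase screen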
PHOSPHO1 inh: PubChem AID 1565; Phosphoethanolamine/phosphocholine phosphatase (Homo sapiens), Q8TCT1; recombinant PHOSPHO1, absorbance phosphatase assay; inhibition, % at 13.3 µM; 290,000 compounds, 1.1% hits; in the data active = inhibition above about 60%
Target sequence (Q8TCT1 whole entry, looked up): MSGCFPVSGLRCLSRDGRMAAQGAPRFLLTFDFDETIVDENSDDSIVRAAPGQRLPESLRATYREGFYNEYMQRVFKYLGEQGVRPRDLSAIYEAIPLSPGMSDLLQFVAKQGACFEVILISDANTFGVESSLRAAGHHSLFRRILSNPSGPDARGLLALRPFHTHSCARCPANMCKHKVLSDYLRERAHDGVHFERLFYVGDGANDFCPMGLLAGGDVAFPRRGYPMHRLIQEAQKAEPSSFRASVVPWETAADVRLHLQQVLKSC
esBAF inh: Bmi1 luciferase reporter increase in mESCs, primary screen, esBAF inhibitor project, mouse ES cells, Bmi1 luciferase knock-in, single point. reporter increase, % at 12.5 µM. AID 602393, 2012. 350,000 compounds, 2% hits. 24 h; 100% = twice the neutral-well signal; in the data active = activation above about 40%; inconclusive = no clear call, values can overlap the other calls;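 note: a rise in the Bmi1 reporter signal indicates esBAF inhibition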
MITF TRPM1 HTS: activators of MITF-driven TRPM1 promoter reporter, primary screen, cell-based, SK-MEL-5, luciferase, single point; SK-MEL-5 TRPM1-promoter luciferase, 24 h; % of positive control, neutral wells = 0; activation, % at 12.5 µM; 300,000 compounds, 0.75% hits; AID 588334, 2011;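 active = mean activation of at least 80% with every replicate also reaching 80%; inconclusive = mean reaches 80% but some replicate falls short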
APOBEC3A inh: APOBEC3A ssDNA deaminase inhibitors, primary screen, selectivity assay for APOBEC3G inhibitor project, biochemical, FAM/TAMRA oligo cleavage fluorescence | inhibition, % at 20 µM | DNA dC->dU-editing enzyme APOBEC-3A (Homo sapiens), P31941 | recombinant A3A, FAM/TAMRA ssDNA deamination fluorescence | 330,000 compounds, 0.41% hits;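 active = at least 40% inhibition at 20 µM here, with at most 30% in a related deaminase screen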
Target sequence (P31941 whole entry, looked up): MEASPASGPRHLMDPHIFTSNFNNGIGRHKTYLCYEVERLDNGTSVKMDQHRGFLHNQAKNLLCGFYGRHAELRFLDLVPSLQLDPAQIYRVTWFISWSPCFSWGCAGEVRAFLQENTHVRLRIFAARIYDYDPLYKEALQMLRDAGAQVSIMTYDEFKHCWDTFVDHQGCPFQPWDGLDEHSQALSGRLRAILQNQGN
Wnt bcat act: Wnt/beta-catenin pathway activators, primary screen, cell-based, plate reader, single point; Wnt/beta-catenin reporter cell assay, activator; 300,000 compounds, 1.2% hits; AID 743398, 2014; activation, % at 9.35 µM; in the data active = activation above about 30%, passing the limit was not always enough; inconclusive = no clear call, values can overlap the other calls
Each line names hits and unclear results; the compound was inactive in the other large screens. Shown are actives, neighbours in structure and some others; about 3.6% of the full set was active somewhere.

COc1ccc(NC(=O)Nc2nnc(-c3ccccc3F)s2)cc1	none (no result: esBAF inh)
Cc1noc(C)c1NC(=O)Nc1cccc2c1O[C@@H](CN(C)Cc1ccc(C(=O)O)cc1)[C@@H](C)CN([C@H](C)CO)C2=O	none (no result: APOBEC3G inh, PHOSPHO1 inh, MITF TRPM1 HTS, APOBEC3A inh, Wnt bcat act)
S=C1NC2=C(CCC/C2=C\c2ccc(Cl)cc2)C(c2ccc(Cl)cc2)N1 (stereo unspecified)	PHOSPHO1 inh 92 (no result: esBAF inh, MITF TRPM1 HTS)
C[C@@H](NC(=O)C[C@@H]1C[C@@H]2c3cc(NC(=O)C4CCOCC4)ccc3O[C@@H]2[C@H](CO)O1)c1ccccc1	none (no result: APOBEC3G inh, PHOSPHO1 inh, MITF TRPM1 HTS, APOBEC3A inh, Wnt bcat act)
O=C(NC1CCCCC1)c1ccc2ccccc2c1	esBAF inh 56, Wnt bcat act 49 (no result: APOBEC3G inh, PHOSPHO1 inh, MITF TRPM1 HTS, APOBEC3A inh)
Cc1ccc2nc(SCC(=O)NCc3ccco3)c(C#N)cc2c1	Wnt bcat act 59.2 (no result: MITF TRPM1 HTS)
Cc1ccc(/C=N/NC(=S)N2CCOCC2)cc1	PHOSPHO1 inh 61.7 (no result: esBAF inh, Wnt bcat act)
O=S(=O)(c1ccc(Cl)cc1)N1CCSC1c1ccco1 (stereo unspecified)	PHOSPHO1 inh 68.2 (no result: MITF TRPM1 HTS, Wnt bcat act)
COc1ccc(C(=O)/C=C/c2ccccc2C(F)(F)F)cc1	Wnt bcat act 34.1
C[C@@H]1CCCCO[C@@H](CN(C)Cc2ccc3c(c2)OCO3)[C@@H](C)CN([C@H](C)CO)C(=O)c2cc(NC(=O)Cc3ccccc3)ccc2O1	none (no result: APOBEC3G inh, PHOSPHO1 inh, MITF TRPM1 HTS, APOBEC3A inh, Wnt bcat act)
O=C(c1ccc(-c2ccccc2Cl)o1)N1CCN(S(=O)(=O)c2cccs2)CC1	MITF TRPM1 HTS 87 (no result: PHOSPHO1 inh, esBAF inh)
Cc1ccc(NC(=O)c2ccc(OCC3CCCO3)cc2)cc1Cl (stereo unspecified)	esBAF inh 78, Wnt bcat act 42 (no result: APOBEC3G inh, PHOSPHO1 inh, MITF TRPM1 HTS, APOBEC3A inh)
CCn1c(SCC(=O)N/N=C/C(C)=C/c2ccco2)nnc1-c1ccccc1	PHOSPHO1 inh 69.6 (no result: MITF TRPM1 HTS, Wnt bcat act)
C/C(N)=C(/C#N)C(=O)CSc1nnc(Nc2c(C)cccc2C)s1	PHOSPHO1 inh 67 (no result: esBAF inh)
O=C(c1ccccn1)N1C[C@H]2[C@@H](c3ccccc31)[C@H](CO)N2C(=O)Nc1ccccc1F	none (no result: APOBEC3G inh, PHOSPHO1 inh, MITF TRPM1 HTS, APOBEC3A inh, Wnt bcat act)
COC(=O)c1ccccc1NC(=O)c1noc2c1CCCC2	none (no result: Wnt bcat act)
Cc1cc(C[n+]2cc(Br)ccc2N)c2ncccc2c1	Wnt bcat act 41 (no result: esBAF inh)
CCOC(=O)CC(=O)CSc1nnc2sc3ccccc3n12	PHOSPHO1 inh 64
CCn1c(COc2ccc(C)cc2)nnc1SCC(=O)C(C)(C)C	none
COc1cc(SC)ccc1C(=O)Nc1ccc2c(c1)CCC2	esBAF inh 47.5
COc1cc2c(cc1OC)CN(c1ncccc1[N+](=O)[O-])CC2	esBAF inh inconclusive, MITF TRPM1 HTS 93
O=C(CCCc1c[nH]c2ccccc12)NCc1ccc2c(c1)OCO2	none (no result: MITF TRPM1 HTS)
C=CC(C)n1c(Br)nc2c1c(=O)[nH]c(=O)n2C (stereo unspecified)	none (no result: esBAF inh, Wnt bcat act)
CCc1ccc(OCC(=O)O/N=C(\N)c2ccncc2)c(Br)c1	esBAF inh 95, MITF TRPM1 HTS 103, Wnt bcat act 31
COc1ccc(C)cc1NC(=O)CCc1c(C)nn(-c2ccc(N3CCCCC3)nn2)c1C	esBAF inh 61.2
CC(=O)Nc1ccc(Nc2nc(C)nc3c2oc2ccccc23)cc1	none (no result: MITF TRPM1 HTS)
Cc1ccccc1Nc1nc(N)c2ccccc2n1	Wnt bcat act 40
O=C(O)CC1=C(O)C(=O)N(c2ccccc2)C1c1ccccc1 (stereo unspecified)	none
CSCCC(NC(=O)c1ccco1)C(=O)NC1CCC(C)CC1 (stereo unspecified)	esBAF inh 62.0, MITF TRPM1 HTS 112.0 (no result: PHOSPHO1 inh)
C/C(=N\Nc1cccc(C(=O)O)c1)c1ccc(Cl)s1	esBAF inh 72.8
Cc1noc(C)c1S(=O)(=O)N(C)C[C@H]1OCc2ccccc2-c2ccccc2C(=O)N([C@H](C)CO)C[C@H]1C	none (no result: APOBEC3G inh, PHOSPHO1 inh, MITF TRPM1 HTS, APOBEC3A inh, Wnt bcat act)
CC=Cc1ccc2n(c1=O)C[C@H]1[C@H](CO)[C@@H](C(=O)NCCC)N(C(=O)C3CCOCC3)[C@@H]21 (mixture of isomers)	none (no result: APOBEC3G inh, PHOSPHO1 inh, MITF TRPM1 HTS, APOBEC3A inh, Wnt bcat act)
CC(C)NC(=O)N(C)C[C@H]1Oc2ccc(NS(=O)(=O)c3cccs3)cc2CC(=O)N([C@@H](C)CO)C[C@H]1C	none (no result: APOBEC3G inh, PHOSPHO1 inh, MITF TRPM1 HTS, APOBEC3A inh, Wnt bcat act)
COc1cccc(C(=O)Nc2ccc3c(c2)C(=O)N(C)C[C@@H](OC)[C@@H](C)CN(C(C)=O)[C@H](C)CO3)c1	none (no result: APOBEC3G inh, PHOSPHO1 inh, MITF TRPM1 HTS, APOBEC3A inh, Wnt bcat act)
CN(C(=O)c1cc2c(=O)n3ccccc3nc2n1C)C1CCCCC1	Wnt bcat act 37
Cc1ccc(NC(=O)c2cnn(-c3ccccc3)c2C)cc1	none (no result: MITF TRPM1 HTS)
O=C(COC(=O)c1ccc(O)cc1O)Nc1ccc2c(c1)OCCO2	esBAF inh 82.8, MITF TRPM1 HTS 91.6 (no result: PHOSPHO1 inh)
C[C@@H]1CN([C@H](C)CO)C(=O)c2cccc(NC(=O)C3CC3)c2O[C@H]1CN(C)Cc1ccncc1	none (no result: APOBEC3G inh, PHOSPHO1 inh, MITF TRPM1 HTS, APOBEC3A inh, Wnt bcat act)
